According to PubChem BioAssay:
Values joined by “and” are separate entries in the source; they are usually repeats but may differ in a detail not shown here. Identical values can stand only once. Some structures have more than one record in an assay (separate samples or runs), and their calls can disagree. Active and inactive are the calls of the source. Unless noted, no rule for the calls is given here.

system: not listed separately; assay: compounds altering viability of human ES cells (AID 493140); settings: human embryonic stem cell survival screen; stronger effect = higher value;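 also: cells exposed to compounds for four days before counting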

**Q.** For C=C1C2CC[C@H]3[C@]4(C)C[C@H](OC5OC(CO)C(OS(=O)(=O)O)C(OS(=O)(=O)O)C5OC(=O)CC(C)C)C[C@@H](C(=O)O)[C@H]4CC[C@]3(C2)[C@H]1O (stereo not given in full), which survival is on record?
**A.** 8.25 (inactive)

**Q.** For C[C@@H]1CC[C@H]2[C@@H](C)C(=O)O[C@@H]3OC4(C)CC[C@@H]1[C@]32OO4, which survival is on record?
**A.** 4.67 (inactive)

**Q.** With CC[C@]12CCCN3CCc4c(n(c5ccccc45)[C@](O)(C(=O)OC)C1)[C@@H]32 as the compound, how does the survival read?
**A.** 6.25 (inactive)

system: not listed separately; assay: P. berghei load reduction in hepatocytes – cell-based, HepG2, luciferase luminescence, HepG2 viability, primary screen (AID 624349; in the data active = parasite load remaining mostly below about 12%, no sharp cut-off; inactive = mostly above about 10%;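 also: 100% = mean of DMSO negative control wells on the same plate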); settings: P. berghei liver stage in HepG2, luciferase luminescence, concentration not given here; parasite load remaining: stronger effect = lower value; viability: measured here: HepG2 viability without parasites

**Q.** What does the source list for O=C1OCCN1/N=C/c1ccc([N+](=O)[O-])o1?
**A.** viability: 58.1% and 96.5%; parasite load remaining: 1.08% (active) and 4.96% (inactive)

**Q.** Which parasite load remaining does the source give for C/C=C(\C)C(=O)O[C@H]1C[C@@H](OC(C)=O)[C@@]2(C(=O)OC)CO[C@@H]3C2[C@]12CO[C@](O)(C(=O)OC)[C@H]2[C@](C)(C12O[C@@]1(C)[C@H]1C[C@@H]2OC2OC=C[C@@]21O)[C@@H]3O (stereo not given in full) here?
**A.** 62.6% (inactive)

**Q.** What about the viability of the same compound?
**A.** 97.8%

**Q.** Which viability does the source give for O=C1CC2OCC=C3CN4CC[C@]56c7ccccc7N1C5[C@H]2[C@H]3CC46 (stereo not given in full) here?
**A.** 71.9% and 95.5%

**Q.** And the parasite load remaining?
**A.** 113% (inactive) and 54.7% (inactive)

**Q.** For COc1ccc2c(c1OC)C(=O)O[C@@H]2[C@@H]1c2cc3c(cc2CCN1C)OCO3, which viability is on record?
**A.** 68.5%

**Q.** What about the parasite load remaining of the same compound?
**A.** 190% (inactive)

**Q.** Which results are given for C[C@@H]1CC[C@H]2[C@@H](C)C(=O)O[C@@H]3OC4(C)CC[C@@H]1[C@]32OO4?
**A.** parasite load remaining: 71.2% (inactive); viability: 72.2%

**Q.** Which parasite load remaining does the source give for COc1ccc2c(c1OC)C(=O)O[C@H]2[C@H]1c2cc3c(cc2CCN1C)OCO3 here?
**A.** 124% (inactive)

**Q.** And the viability?
**A.** 70.9%

**Q.** For C[C@]12CCC3C(CC[C@H]4CC(=O)CC[C@]34C)C1CCC2=O (stereo not given in full), which parasite load remaining is on record?
**A.** 63.7% (inactive)

**Q.** And the viability?
**A.** 96.1%

**Q.** For COc1ccc2c(c1)[C@]13CCCC[C@H]1[C@H](C2)N(C)CC3, which parasite load remaining is on record?
**A.** 84.3% (inactive)

**Q.** What about the viability of the same compound?
**A.** 71.2%

**Q.** With C[C@@H]1C(=O)OC2[C@H](O)C34[C@@H]5OC(=O)[C@@]3(O[C@@H]3OC(=O)[C@H](O)[C@@]34[C@H](C(C)(C)C)[C@H]5O)[C@]21O (stereo not given in full) as the compound, how does the viability read?
**A.** 70.9%

**Q.** And the parasite load remaining?
**A.** 84.4% (inactive)

**Q.** Which results are given for CCC(C)C(=O)O[C@H]1[C@H](O)C2C(CN3CC(C)CCC3[C@@]2(C)O)C2C[C@]34O[C@]5(O)C(OC(=O)C(C)(O)C(C)O)CC[C@@]3(C)C5C(OC(C)=O)[C@@H](OC(C)=O)C4[C@@]21O (stereo not given in full)?
**A.** viability: 68.5%; parasite load remaining: 75% (inactive)

**Q.** Which results are given for CNC(C)[C@@H]1CC[C@@H](N)[C@@H](OC2[C@@H](N)C[C@@H](N)[C@H](OC3OC[C@](C)(O)[C@H](NC)[C@H]3O)[C@H]2O)O1 (stereo not given in full)?
**A.** viability: 74.9% and 95.7%; parasite load remaining: 99.6% (inactive) and 66.4% (inactive)

**Q.** What does the source list for CNC(Cc1c[nH]c2ccccc12)C(=O)O (stereo not given)?
**A.** parasite load remaining: 105% (inactive); viability: 73.8%

**Q.** With C[C@@H]1CC[C@@]2(NC1)O[C@H]1C[C@H]3C4CC=C5C[C@@H](O)CC[C@]5(C)C4CC[C@]3(C)C1[C@@H]2C (stereo not given in full) as the compound, how does the parasite load remaining read?
**A.** 57% (inactive)

**Q.** And the viability?
**A.** 93.1%

system: Aerobactin synthetase IucA (Klebsiella pneumoniae hvKP1); assay: IucA enzyme inhibition, primary screen, biochemical, Spectrum library (AID 1346200); settings: malachite green pyrophosphate, A620, at 8 µM, stronger effect = lower value;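 also: 100% = wells without compound and 0% = wells lacking enzyme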

**Q.** With O=C1OCCN1/N=C/c1ccc([N+](=O)[O-])o1 as the compound, how does the activity remaining read?
**A.** 104% (inactive)

**Q.** With C/C=C(\C)C(=O)O[C@H]1C[C@@H](OC(C)=O)[C@@]2(C(=O)OC)CO[C@@H]3C2[C@]12CO[C@](O)(C(=O)OC)[C@H]2[C@](C)(C12O[C@@]1(C)[C@H]1C[C@@H]2OC2OC=C[C@@]21O)[C@@H]3O (stereo not given in full) as the compound, how does the activity remaining read?
**A.** 89% (inactive)

**Q.** Which activity remaining does the source give for O=C(NC(=O)c1ccccc1Cl)Nc1ccc(OC(F)(F)F)cc1 here?
**A.** 118% (inactive)

**Q.** For C=C1C2CC[C@H]3[C@]4(C)C[C@H](OC5OC(CO)C(OS(=O)(=O)O)C(OS(=O)(=O)O)C5OC(=O)CC(C)C)C[C@@H](C(=O)O)[C@H]4CC[C@]3(C2)[C@H]1O (stereo not given in full), which activity remaining is on record?
**A.** 102% (inactive)

**Q.** Which activity remaining does the source give for O=C1CC2OCC=C3CN4CC[C@]56c7ccccc7N1C5[C@H]2[C@H]3CC46 (stereo not given in full) here?
**A.** 121% (inactive)

**Q.** For c1cc2c(cc1[C@H]1OC[C@H]3[C@@H]1CO[C@H]3c1ccc3c(c1)OCO3)OCO2, which activity remaining is on record?
**A.** 120% (inactive)

**Q.** With COc1ccc2c(c1OC)C(=O)O[C@@H]2[C@@H]1c2cc3c(cc2CCN1C)OCO3 as the compound, how does the activity remaining read?
**A.** 113% (inactive)

**Q.** With CO[C@H]1[C@H](O)[C@H](O[C@H]2CC[C@]3(C)C4CC[C@]5(C)C(C6=CC(=O)OC6)CC[C@]5(O)C4CC[C@@H]3C2)O[C@@H](C)[C@@H]1O (stereo not given in full) as the compound, how does the activity remaining read?
**A.** 93.6% (inactive)

**Q.** For C[C@@H]1CC[C@H]2[C@@H](C)C(=O)O[C@@H]3OC4(C)CC[C@@H]1[C@]32OO4, which activity remaining is on record?
**A.** 86.3% (inactive)

**Q.** For O=C(O)P(=O)(O)O, which activity remaining is on record?
**A.** 112% (inactive)

**Q.** Which activity remaining does the source give for C[C@H]1O[C@@H](O[C@H]2[C@@H](O)C[C@H](O[C@H]3[C@@H](O)C[C@H](O[C@H]4CC[C@]5(C)C6CC[C@]7(C)[C@@H](C8=CC(=O)OC8)CC[C@]7(O)C6CC[C@@H]5C4)O[C@@H]3C)O[C@@H]2C)C[C@H](O)[C@@H]1O (stereo not given in full) here?
**A.** 121% (inactive)

**Q.** For COc1ccc2c(c1OC)C(=O)O[C@H]2[C@H]1c2cc3c(cc2CCN1C)OCO3, which activity remaining is on record?
**A.** 127% (inactive)

**Q.** With CC1(C)C2C[C@@H](O)[C@]3(C)C(CC[C@@]4(C)[C@H](c5ccoc5)OC(=O)[C@H]5O[C@]543)[C@@]2(C)[C@@H](O)C[C@H]1O (stereo not given in full) as the compound, how does the activity remaining read?
**A.** 124% (inactive)

**Q.** Which activity remaining does the source give for C[C@]12CCC3C(CC[C@H]4CC(=O)CC[C@]34C)C1CCC2=O (stereo not given in full) here?
**A.** 94.5% (inactive)

**Q.** With CC12CCCCC1(Br)[N+](=O)N2[O-] (stereo not given) as the compound, how does the activity remaining read?
**A.** 108% (inactive)

**Q.** With COc1ccc2c(c1)[C@]13CCCC[C@H]1[C@H](C2)N(C)CC3 as the compound, how does the activity remaining read?
**A.** 115% (inactive)

**Q.** Which activity remaining does the source give for O=c1ccc2c(O)c3ccoc3cc2o1 here?
**A.** 96.6% (inactive)

**Q.** Which activity remaining does the source give for CC1(C)N([O-])[N+](=O)C1(C)Br (stereo not given) here?
**A.** 96.6% (inactive)

**Q.** With C=C[C@@H]1C2=CCOC(=O)C2=CO[C@H]1O[C@@H]1O[C@H](CO)[C@@H](O)[C@H](O)[C@H]1O as the compound, how does the activity remaining read?
**A.** 126% (inactive)

**Q.** Which activity remaining does the source give for C[C@@H]1C(=O)OC2[C@H](O)C34[C@@H]5OC(=O)[C@@]3(O[C@@H]3OC(=O)[C@H](O)[C@@]34[C@H](C(C)(C)C)[C@H]5O)[C@]21O (stereo not given in full) here?
**A.** 116% (inactive)

**Q.** Which activity remaining does the source give for CCC(C)C(=O)O[C@H]1[C@H](O)C2C(CN3CC(C)CCC3[C@@]2(C)O)C2C[C@]34O[C@]5(O)C(OC(=O)C(C)(O)C(C)O)CC[C@@]3(C)C5C(OC(C)=O)[C@@H](OC(C)=O)C4[C@@]21O (stereo not given in full) here?
**A.** 107% (inactive)

**Q.** For CNC(C)[C@@H]1CC[C@@H](N)[C@@H](OC2[C@@H](N)C[C@@H](N)[C@H](OC3OC[C@](C)(O)[C@H](NC)[C@H]3O)[C@H]2O)O1 (stereo not given in full), which activity remaining is on record?
**A.** 116% (inactive)

**Q.** For CNC(Cc1c[nH]c2ccccc12)C(=O)O (stereo not given), which activity remaining is on record?
**A.** 108% (inactive)

**Q.** For CC[C@]12CCCN3CCc4c(n(c5ccccc45)[C@](O)(C(=O)OC)C1)[C@@H]32, which activity remaining is on record?
**A.** 115% (inactive)

**Q.** For CC(=O)C1=C(O)C2C3c4c[nH]c5cccc(c45)CC3C(C)(C)N2C1=O (stereo not given), which activity remaining is on record?
**A.** 102% (inactive)

**Q.** Which activity remaining does the source give for C[C@@H]1CC[C@@]2(NC1)O[C@H]1C[C@H]3C4CC=C5C[C@@H](O)CC[C@]5(C)C4CC[C@]3(C)C1[C@@H]2C (stereo not given in full) here?
**A.** 118% (inactive)
